Compounds with a hit are over-represented: about 11% of the library has one in this group of screens.
ALOX15 inhib – 15-hLO (ALOX15) enzyme inhibition. actives 1.4% (n = 74,000). P16050. purified 15hLO-1, xylenol orange hydroperoxide absorbance. Potency, µM (series often up to 57.1 µM), hits mostly inhibitors; further: nearly all actives have a fitted effect of over 55% in size
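Inhibition is scored from a chromogenic endpoint. After 15 min enzyme-compound contact, arachidonic acid (50 uM final) reacts 6 min with 40 nM 15hLO-1 at room temperature, then Fe-XO reagent is added for 30 min and absorbance ratio recorded.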
HADH2 inhib – blocks human hydroxyacyl-CoA dehydrogenase type II | Q99714 | recombinant HADH2, NADH fluorescence, beta-hydroxybutyryl-CoA | Potency, µM (series often up to 57.1 µM), hits mostly inhibitors | actives 3.4% (n = 73,000); further: nearly all actives have a fitted effect of over 60% in size
Target sequence (Q99714 whole entry, looked up, one chain of several): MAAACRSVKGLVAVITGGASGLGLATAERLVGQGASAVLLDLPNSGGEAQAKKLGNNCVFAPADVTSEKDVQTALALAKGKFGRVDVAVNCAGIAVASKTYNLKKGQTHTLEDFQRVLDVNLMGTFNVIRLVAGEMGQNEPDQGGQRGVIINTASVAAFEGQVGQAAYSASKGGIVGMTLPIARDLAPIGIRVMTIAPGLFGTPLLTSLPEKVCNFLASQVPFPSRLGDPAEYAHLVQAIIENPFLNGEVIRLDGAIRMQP
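NADH fluorescence (ex 360/em 450 nm) read every 30 s for 4 min; activity taken as last-minus-first time point difference. Enzyme 20 nM, NAD+ 1 mM, beta-hydroxybutyryl-CoA 90 uM, pH 9.0 Tris buffer.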
HSD17B inhib – blocks hydroxysteroid 17-beta dehydrogenase activity | Q99714 | recombinant HSD17B10, NADH fluorescence kinetic | Potency, µM (top dose mostly 57.1 µM), most hits filed as inhibitors | actives 7.6% (n = 75,000);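 further: the protocol describes HADH2 (HSD17B10) and not the HSD17B4 of the title; nearly all actives have a fitted effect of over 70% in size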
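20 nM HADH2, pH 9.0 Tris/Tween; cpd preinc 15 min RT; start w/ 1 mM NAD+ + 90 uM b-hydroxybutyryl-CoA; kinetic fluor ex360/em450 q30s x 4 min; delta last-first.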
Bst PK mod – alters activity of Bacillus stearothermophilus pyruvate kinase. purified pyruvate kinase, luminescence ATP production; ribose 5-phosphate activator present at AC10. Potency, µM. AID 361. actives 1.2% (n = 51,000); in the data active means potency below about 11 µM; inconclusive means mostly about 12 µM to 25 µM;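 the screen sought inhibitors and activators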
Luciferase inh – firefly luciferase inhibition; purified firefly luciferase, luminescence, 8 min; Potency, µM (series often up to 57.1 µM), most hits filed as inhibitors; actives 2.2% (n = 72,000); AID 411; further: nearly all actives have a fitted effect of over 40% in size
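Titration-based qHTS; buffer 50 mM imidazole pH 7.2, 50 mM KCl, 7 mM MgCl2, 10 uM ATP, 0.01% Tween 20, 0.05% BSA; luciferase/luciferin detector mix added after compound; 8 min, ambient; luminescence.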
ERK AVP inh – blocks ERK signaling stimulated by vasopressin. HEK293-V1b, vasopressin-stimulated pERK AlphaScreen. Potency, µM (doses to about 57.5 µM), hits mostly inhibitors. actives 0.99% (n = 72,000); further: nearly all actives have a fitted effect of over 55% in size
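Phosphorylated ERK1/2 detected via AlphaScreen bead proximity in lysates of V1b-expressing HEK293 cells given 25 nM vasopressin for 5 min after 30 min compound exposure (37 °C). AC50 from Hill equation; basal DMSO 0%, vasopressin 100%.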
Of the large screens only hits and unclear results are named; the others gave an inactive call. Unless noted, the call rests on the fitted dose curve; in most records, active means well fitted curve in the direction sought with a large enough effect; inconclusive means small, poorly fitted or top-dose-only effect, or another doubt; inactive means no such curve, though single readings can be large; an effect the other way counts as inactive or inconclusive.

COc1ccc(OCC(=O)Nc2ccc3c(c2)nc(CCN2CCOCC2)n3C)cc1	HSD17B inhib inconclusive, Luciferase inh 25µM
CC(C)(C)NC(=O)C(c1ccco1)N(Cc1ccc(F)cc1)C(=O)c1snc(C(N)=O)c1N (stereo not given)	HSD17B inhib 25µM
NC(=S)NNC(N)=S	HADH2 inhib inconclusive (no result: Bst PK mod, Luciferase inh)
CNC(=O)c1ccccc1	none (no result: Bst PK mod, Luciferase inh)
COc1cc2[nH]c3c(=O)n(CCN4CCCCC4)cnc3c2cc1OC	HADH2 inhib inconclusive, HSD17B inhib 25µM
CC(C)CC(=O)Nc1ccc2oc(-c3ccncc3)nc2c1	HSD17B inhib 13µM, Luciferase inh inconclusive
COc1ccc(CN(C(=O)c2snc(C(N)=O)c2N)C(C(=O)NC(C)(C)C)c2ccco2)cc1 (stereo not given)	none
Cc1noc(C)c1-c1nc(N(C)Cc2ccco2)c2ccccc2n1	ALOX15 inhib inconclusive (no result: Bst PK mod)
CCN1C(=O)[C@H]2[C@H]3[C@H](O)[C@H](O)C/C(=N/O[C@@H](C)CN4CCCCc5nc(C)c(C)cc54)[C@@H]3CC[C@@H]2C1=O	none (no result: Bst PK mod)
CCOC(=O)Cc1cc(=O)n2[nH]c(C)c(-c3ccccc3)c2n1	HSD17B inhib inconclusive
c1cncc(-c2nn3c(Cn4cnc5ccccc54)nnc3s2)c1	ALOX15 inhib 4µM, HADH2 inhib 0.63µM, HSD17B inhib inconclusive
Cc1ccc2[nH]c3nc(SCCN4CCOCC4)nnc3c2c1	ALOX15 inhib 2.5µM (no result: Bst PK mod)
CN1CCN(c2ncc3nc(-c4cn(C)c5ccccc45)c(=O)n(-c4ccccc4)c3n2)CC1	none (no result: Bst PK mod)
COc1ccc(OCc2cccc(C(=O)O)c2)cc1	Bst PK mod 1.2, Luciferase inh 2µM
CC1(C)SC2C(N3C(=O)C(c4ccccc4)NC3(C)C)C(=O)N2C1C(=O)O (stereo not given)	HSD17B inhib inconclusive (no result: HADH2 inhib, Bst PK mod, Luciferase inh)
OCl	none (no result: Bst PK mod, Luciferase inh)
N#CC(CC(=O)O)=C(c1ccccc1)c1ccccc1	none (no result: Bst PK mod)
COc1ccc(Br)cc1CNC(=O)C1CCN(S(=O)(=O)N2CCCC2)CC1	none
O=C(O)C(Sc1ccc(Cl)cc1)Sc1ccc(Cl)cc1	HSD17B inhib inconclusive (no result: Bst PK mod)
O=C(/C=C/c1ccc(O)c(O)c1)O[C@@H](C(=O)O)[C@@H](OC(=O)/C=C/c1ccc(O)c(O)c1)C(=O)O	ALOX15 inhib inconclusive, HADH2 inhib 0.5µM, HSD17B inhib inconclusive (no result: Bst PK mod, Luciferase inh)
Cc1ccc(-c2cccc(NC(=O)C3C(C(=O)O)[C@@H]4C=C[C@H]3C4)c2)o1 (stereo not given in full)	HADH2 inhib inconclusive, HSD17B inhib 20µM, Bst PK mod 5.7
O=c1ccn([C@@H]2O[C@@H](COP(=O)(O)OP(=O)(O)O)[C@H](O)[C@@H]2O)c(=O)[nH]1	none (no result: Bst PK mod)
COC(=O)C1=C(C)N(Cc2ccccc2)C2=C3C(=O)N(C)C(=O)C3[C@@](O)(C(=O)OC)C(=O)N2C1c1ccccc1 (stereo not given in full)	none (no result: Bst PK mod, Luciferase inh)
Cc1cccc(N2CCN(C(=O)CCNS(=O)(=O)c3ccc4c(c3)CCC(=O)N4)CC2)c1C	ALOX15 inhib inconclusive, ERK AVP inh 25µM
COc1ccc(CC(=O)Nc2cc(C)on2)cc1	none
O=S(=O)(c1ccccc1)N1CCC[C@@]2(CCN(Cc3cc(C(F)(F)F)cc(C(F)(F)F)c3)C2)C1	none (no result: Bst PK mod)
CCc1cc2c(nc1CC)CCN(CC/C(C)=N/O[C@@H](C)c1cn([C@@H]3COC[C@@H]3O)nn1)C2	none (no result: Bst PK mod)
CCN1CCc2c(sc3c2c(NCc2ccco2)nc2nnnn23)C1	ALOX15 inhib inconclusive, HADH2 inhib inconclusive, HSD17B inhib 25µM
c1ccc2sc(-c3ccc4c(c3)OCO4)nc2c1	HADH2 inhib inconclusive, HSD17B inhib 25.1µM, Luciferase inh 1.58µM (no result: Bst PK mod)
CC12C=C(/C=C/C=C/c3ccco3)C(C)(C1)C(/C=C/c1ccco1)CC2=O (stereo not given)	ALOX15 inhib inconclusive, HADH2 inhib inconclusive, HSD17B inhib inconclusive (no result: Bst PK mod, Luciferase inh)
Cc1cc(N2CCCC2)nc(-c2ccccc2O)n1	HADH2 inhib 32µM, HSD17B inhib 32µM
CCN1C(=O)[C@H]2[C@H]3[C@H](O)[C@H](O)C/C(=N/O[C@@H](C)CN4CCCc5nc(C)c(C)cc54)[C@@H]3CC[C@@H]2C1=O	HSD17B inhib inconclusive (no result: Bst PK mod)
COc1cc(-c2c(C#N)c(N)nc3c2c(C)nn3-c2ccc(C)c(C)c2)cc(OC)c1OC	HADH2 inhib inconclusive, HSD17B inhib 32µM

Screens (PubChem)
